Broadly, the AC50 is the concentration giving half of the maximal activity seen.

The values that follow come from PubChem BioAssay (EPA / NIEHS).

Read-out in assay [1]: Tissue plasminogen activator (tPA), PLAT (gene 5327)
In words: BSK_BE3C_tPA: BioMAP Diversity Plus: BE3C Assay for Tissue plasminogen activator (tPA) Biomarker Activity (AID 2283041).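 Also: tPA level quantified by ELISA one day after compound addition.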 To be noted: primary human bronchial epithelial cells; actives raise or lower the signal. Summed up: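 Primary human bronchial epithelial cells in the BE3C system, exposed to compound for 24 h. tPA was quantified by ELISA; DMSO served as baseline, with gain or loss of signal fitted. Cytotoxicity checked in parallel cultures by SRB total-protein staining.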

Read-out in assay [2]: Interleukin-8 (IL8), CXCL8 (gene 3576)
In words: BSK_CASM3C_IL8: BioMAP Diversity Plus: CASM3C Assay for Interleukin-8 (IL8) Biomarker Activity (AID 2283042).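 Also: IL-8 protein level quantified by ELISA.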 To be noted: primary human coronary artery smooth muscle cells; actives raise or lower the signal.

Read-out in assay [3]: Human Leukocyte Antigen - DR isotype (HLADR), HLA-DRA (gene 3122)
In words: BSK_CASM3C_HLADR: BioMAP Diversity Plus: CASM3C Assay for Human Leukocyte Antigen - DR isotype (HLADR) Biomarker Activity (AID 2283043).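 Also: cell-surface HLA-DR protein level quantified by ELISA.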 The note with it: primary human coronary artery smooth muscle cells; actives raise or lower the signal.

Read-out in assay [4]: Macrophage colony-stimulating factor (MCSF), CSF1 (gene 1435)
In words: BSK_CASM3C_MCSF: BioMAP Diversity Plus: CASM3C Assay for Macrophage colony-stimulating factor (MCSF) Biomarker Activity (AID 2283044).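 Also: M-CSF protein amount quantified by ELISA after 24 h exposure.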 The note with it: primary human coronary artery smooth muscle cells; actives raise or lower the signal.

Read-out in assay [5]: Low-density lipoprotein receptor (LDLR), LDLR (gene 3949)
In words: BSK_CASM3C_LDLR: BioMAP Diversity Plus: CASM3C Assay for Low-density lipoprotein receptor (LDLR) Biomarker Activity (AID 2283045).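 Also: LDLR protein level on the cell surface quantified by ELISA.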 To be noted: primary human coronary artery smooth muscle cells; actives raise or lower the signal.

Read-out in assay [6]: Monocyte Chemoattractant Protein-1 (MCP1), CCL2 (gene 6347)
Briefly: BSK_CASM3C_MCP1: BioMAP Diversity Plus: CASM3C Assay for Monocyte Chemoattractant Protein-1 (MCP1) Biomarker Activity (AID 2283046).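 Also: MCP-1 level quantified by ELISA 24 h after dosing.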 The note with it: primary human coronary artery smooth muscle cells; actives raise or lower the signal.

Assay [7] in a line: BSK_CASM3C_Proliferation: Cell Proliferation Assessment in the BioMAP Diversity Plus: CASM3C Assay (AID 2283047).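 Also: sulforhodamine B total protein stain as relative cell number at 560 nm; sub-confluent cells exposed 48 h before staining; fitted both ways against DMSO so gain or loss of cell number.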 To be noted: primary human coronary artery smooth muscle cells.
Read-out in assay [8]: Monokine induced gamma interferon (MIG), CXCL9 (gene 4283)
Briefly: BSK_CASM3C_MIG: BioMAP Diversity Plus: CASM3C Assay for Monokine induced gamma interferon (MIG) Biomarker Activity (AID 2283048).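 Also: MIG protein level measured by ELISA.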 To be noted: primary human coronary artery smooth muscle cells; actives raise or lower the signal.

Read-out in assay [9]: serum amyloid A (SAA), SAA1 (gene 6288)
In words: BSK_CASM3C_SAA: BioMAP Diversity Plus: CASM3C Assay for serum amyloid A (SAA) Biomarker Activity (AID 2283049).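 Also: SAA protein level quantified by ELISA.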 To be noted: primary human coronary artery smooth muscle cells; actives raise or lower the signal.

Assay [10] is described as follows: BSK_CASM3C_SRB: Viability Assessment in the BioMAP Diversity Plus: CASM3C Assay (AID 2283050). The note with it: primary human coronary artery smooth muscle cells.
Read-out in assay [11]: Thrombomodulin, THBD (gene 7056)
In words: BSK_CASM3C_Thrombomodulin: BioMAP Diversity Plus: CASM3C Assay for Thrombomodulin Biomarker Activity (AID 2283051).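 Also: thrombomodulin protein level measured by ELISA 24 h after dosing.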 To be noted: primary human coronary artery smooth muscle cells; actives raise or lower the signal.

Read-out in assay [12]: Tissue Factor, F3 (gene 2152)
In words: BSK_CASM3C_TissueFactor: BioMAP Diversity Plus: CASM3C Assay for Tissue Factor Biomarker Activity (AID 2283052).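 Also: cell surface tissue factor protein level read by ELISA.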 To be noted: primary human coronary artery smooth muscle cells; actives raise or lower the signal.

Read-out in assay [13]: Interferon-gamma inducible Protein 10 (IP10), CXCL10 (gene 3627)
In words: BSK_hDFCGF_IP10: BioMAP Diversity Plus: hDFCGF Assay for Interferon-gamma inducible Protein 10 (IP10) Biomarker Activity (AID 2283053). The note with it: primary human foreskin fibroblasts; actives raise or lower the signal. Summed up: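 Primary human foreskin fibroblasts exposed to chemicals for 24 h. IP-10 measured by ELISA; changes fitted bidirectionally against DMSO baseline.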

Read-out in assay [14]: Urokinase-type plasminogen activator receptor (uPAR), PLAUR (gene 5329)
Briefly: BSK_CASM3C_uPAR: BioMAP Diversity Plus: CASM3C Assay for Urokinase-type plasminogen activator receptor (uPAR) Biomarker Activity (AID 2283054).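 Also: cell-surface uPAR protein level quantified by ELISA.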 The note with it: primary human coronary artery smooth muscle cells; actives raise or lower the signal.

Read-out in assay [15]: Vascular cell adhesion molecule 1 (VCAM1), VCAM1 (gene 7412)
In words: BSK_CASM3C_VCAM1: BioMAP Diversity Plus: CASM3C Assay for Vascular cell adhesion molecule 1 (VCAM1) Biomarker Activity (AID 2283055).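 Also: VCAM-1 protein level quantified by ELISA on the cells.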 To be noted: primary human coronary artery smooth muscle cells; actives raise or lower the signal.

Read-out in assay [16]: Collagen III, COL3A1 (gene 1281)
Briefly: BSK_hDFCGF_CollagenIII: BioMAP Diversity Plus: hDFCGF Assay for Collagen III Biomarker Activity (AID 2283056). To be noted: primary human foreskin fibroblasts; actives raise or lower the signal. The procedure, abridged:
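Response relative to DMSO, fitted in both directions, reflects ELISA-measured collagen III in human primary skin fibroblasts 24 h after compound addition.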

Read-out in assay [17]: Epidermal growth factor receptor (EGFR), EGFR (gene 1956)
Briefly: BSK_hDFCGF_EGFR: BioMAP Diversity Plus: hDFCGF Assay for Epidermal growth factor receptor (EGFR) Biomarker Activity (AID 2283057). The note with it: primary human foreskin fibroblasts; actives raise or lower the signal. The procedure, abridged:
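Primary human foreskin fibroblasts (hDFCGF system), sampled 24 h after dosing; EGFR quantified by ELISA. Bidirectional fit relative to DMSO baseline; SRB total-protein staining in parallel cultures for cytotoxicity.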

Read-out in assay [18]: Interleukin-8 (IL8), CXCL8 (gene 3576)
In words: BSK_hDFCGF_IL8: BioMAP Diversity Plus: hDFCGF Assay for Interleukin-8 (IL8) Biomarker Activity (AID 2283058). The note with it: primary human foreskin fibroblasts; actives raise or lower the signal. Summed up: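 Fibroblast monolayers (human foreskin, hDFCGF) received test chemical for 24 h before ELISA detection of IL-8; either increases or decreases relative to DMSO count as activity.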

Assay [19] in a line: BSK_hDFCGF_Proliferation: Cell Proliferation Assessment in the BioMAP Diversity Plus: hDFCGF Assay (AID 2283059).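 Also: curves fitted for both rise and fall of signal versus DMSO baseline.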 To be noted: primary human foreskin fibroblasts. The procedure, abridged: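 This proliferation readout used SRB total-protein staining of human foreskin fibroblasts […], normalized to DMSO with bidirectional curve fitting.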
Read-out in assay [20]: Macrophage colony-stimulating factor (MCSF), CSF1 (gene 1435)
In words: BSK_hDFCGF_MCSF: BioMAP Diversity Plus: hDFCGF Assay for Macrophage colony-stimulating factor (MCSF) Biomarker Activity (AID 2283060). To be noted: primary human foreskin fibroblasts; actives raise or lower the signal. The procedure, abridged: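 fibroblasts (human foreskin, primary), 24 h post-dose; M-CSF by ELISA; bidirectional fit, DMSO = baseline.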

The source made the active and inactive calls. The calls were made as follows: active = hit-call score of the fitted dose curve at least 0.9, where 1 is the maximum; inactive = score below 0.9.

Take `c1ccc2c(c1)-c1cccc3c1c-2cc1ccccc13`: the outcome in assay [1], in [2], in assay [3], in [4], in assay [5] and in assay [6] was inactive. In addition, the result in [7], in assay [8], in [9], in [10], in assay [11] and in [12] was inactive. The outcome in [13], in [14], in assay [15], in assay [16], in assay [17] and in assay [18] was inactive. Further, the outcome in assay [19] and in [20] was inactive.

`CCc1cccc(CC)c1N`: the result in [1], in [2], in assay [3], in assay [4], in assay [5] and in [6] was inactive. Further, the outcome in assay [7], in [8], in [9], in assay [10], in assay [11] and in assay [12] was inactive. The result in [13], in assay [14], in assay [15], in assay [16], in [17] and in assay [18] was inactive. Further, the outcome in assay [19] and in [20] was inactive.

Regarding `NCC(F)(F)C(F)(F)C(F)(F)C(F)(F)F`, the result in assay [1], in assay [2], in assay [3], in assay [4], in [5] and in assay [6] was inactive. The outcome in assay [7], in assay [8], in [9], in [10], in assay [11] and in [12] was inactive. In addition, the outcome in [13], in assay [14], in assay [15], in assay [16], in assay [17] and in assay [18] was inactive. In addition, the result in [19] and in assay [20] was inactive.

With `CCc1ccc(O)c(C(C)(C)C)c1`, the outcome in assay [1], in [2], in assay [3], in [4], in assay [5] and in [6] was inactive. Moreover, the outcome in assay [8], in [9], in [10], in assay [11], in assay [12] and in assay [14] was inactive. Besides, the outcome in [15] and in [17] was inactive. In addition, the concentration at half-maximal activity (AC50) was 20 µM (active) in assay [7]; 35.2 µM (active) in [13]; 20 µM (active) in assay [16]; 36.3 µM (active) in [18]; 34.5 µM (active) in assay [19]; 27.4 µM (active) in [20].

Consider `FC(F)C(F)(F)COCC1CO1` (stereo not given), for which the outcome in assay [1], in [2], in assay [3], in assay [4], in assay [5] and in assay [6] was inactive. The outcome in assay [7], in assay [8], in assay [9], in assay [10], in [11] and in assay [12] was inactive. Also, the outcome in assay [13], in assay [14], in assay [15], in [16], in [17] and in assay [18] was inactive. Besides, the result in [19] and in [20] was inactive.

In the case of `OCCC(F)(F)C(F)(F)C(F)(F)C(F)(F)F`, the result in assay [1], in assay [2], in assay [3], in assay [4], in assay [5] and in assay [6] was inactive. Further, the outcome in [7], in [8], in [9], in assay [10], in assay [11] and in assay [12] was inactive. Further, the outcome in assay [13], in assay [14], in assay [15], in assay [16], in assay [17] and in [18] was inactive. The outcome in assay [19] and in [20] was inactive.
